Test results taken from PubChem BioAssay (NCI).
This is part of a sample that, as a whole, favours compounds with a hit. Of some 83,000 tested, about 20% had one in any assay.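 Cell lines were cultured in 96-well plates, exposed to a single compound concentration, and assessed for percent growth 48 hours later.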 A number with no mark means an inactive call. Active and inactive are the calls of the source. The calls were made as follows: active = growth percent below 10; inactive = the rest.

What follows are molecules tested on A498 renal (assay: NCI-60 one-dose screen, 48 h (100 = growth as untreated, 0 = no growth, -100 = all killed)). Settings: 10 µM.

First: O=[N+]([O-])c1cc(Cl)cc(Cl)c1O
Second: O=S(=O)(O)c1ccc(Cl)cc1
The growth of the first is lower: 106% for the first, 110% for the second.

Going from CN(C)CCCSc1ccccc1NC1=C(Cl)C(=O)C(Nc2ccccc2SCCCN(C)C)=C(Cl)C1=O to CN(C)CCOc1cccc(NC2=C(Cl)C(=O)C(Nc3cccc(OCCN(C)C)c3)=C(Cl)C2=O)c1, the growth falls from 105% to 77.1%.

Going from CCN(CC)CCOc1cccc2c1C(=O)c1ccccc1C2=O to CCN(CC)CCOc1ccc2c(c1O)C(=O)c1ccccc1C2=O, the growth rises from 87.5% to 88.3%.

Going from CN(C)CCN(Cc1ccccc1)c1ccc2ccccc2n1 to O=S(=O)(O)c1cccc(Nc2ccc3ccccc3c2)c1, the growth falls from 119% to 96.7%.

First: Nc1ccc(/C=N/Nc2ccnc3c(O)cccc23)c2cccnc12
Second: O=C(Nc1cccc2c1CCCC2)c1cc2ccccc2cc1O
The growth of the first is higher: 118% for the first, 10.6% for the second.

Compared with CCOC(=O)c1cc(C(=O)c2cc(OC)c(OC)c(OC)c2)n2ccc(-c3cc[n+](CC(=O)c4cc(OC)c(OC)c(OC)c4)cc3)cc12, CCOC(=O)c1cc(C(=O)c2ccc(Cl)cc2)n2ccc(-c3cc[n+](CC(=O)c4ccc(OC)cc4)cc3)cc12 is lower in growth: 80.4% for the first, 73.9% for the second.

First: COc1ccc2nc(-c3ccc(Cl)cc3)cc(-c3nnc(SC/C(=N\O)c4ccccc4)n3-c3ccccc3)c2c1
Second: O=C(Nc1nc(-c2ccccc2)nc2c1sc(=S)n2-c1ccccc1)C(F)(F)F
The growth of the first is higher: 96.3% for the first, 80.4% for the second.

Compared with CCN(CC)CCNc1ccc(C)c2sc3cc(Cl)ccc3c(=O)c12, Cc1ccc(NCCN(C)CC(C)O)c2c(=O)c3ccc(Cl)cc3sc12 (stereo not given) is higher in growth: 53.5% for the first, 73.8% for the second.

Going from C/C=C/CSC(C)(C)C(=O)NC to CCN(CC)CC(=O)N(CC)c1ccc(C)c(Cl)c1, the growth falls from 103% to 86.8%.

Going from CCOS(=O)(=O)c1c(C(C)C)cc(C(C)C)cc1C(C)C to CC(CN(C)C)Oc1ccc(OC(C)CN(C)C)c2c1C(=O)c1ccccc1C2=O (stereo not given), the growth falls from 117% to 59.6%.

Compared with CCOC(=O)c1cc(C(=O)c2cc(OC)c(OC)c(OC)c2)n2ncc3ccccc3c12, COc1cc(OC)c2c(=O)c(O)c(-c3ccccc3)oc2c1 is lower in growth: 73.6% for the first, 69.6% for the second.

First: Cc1ccc(NCCN(C)CC(C)O)c2c(=O)c3ccccc3sc12 (stereo not given)
Second: Cc1ccc(NCCNCC(C)(C)O)c2c(=O)c3ccc(Cl)cc3sc12
The growth of the first is higher: 68.4% for the first, 59% for the second.

Going from CCCCCCCCCCOC(c1ccccc1)c1ccccc1 to N#CCc1csc(Cc2ccccc2)n1, the growth falls from 109% to 103%.

Compared with CC(=O)Nc1ccc2c(c1)C(=O)c1cccc(C(=O)O)c1-2, O=C1c2ccccc2C(=O)c2c1ccc(C(Br)Br)c2Cl is lower in growth: 120% for the first, 108% for the second.

Going from O=C1c2ccccc2C(=O)c2c1ccc(C(Br)Br)c2[N+](=O)[O-] to Cc1ccc(S(=O)(=O)N(C)CCCCCC(=O)O)cc1, the growth rises from 26.6% to 110%.

Going from CCNCC(=O)Nc1ccc(C(=O)OCC)cc1 to CCOC(=O)c1cocc1C(=O)O, the growth rises from 86% to 112%.

First: S=C(SSC(=S)N(c1ccccc1)c1ccccc1)N(c1ccccc1)c1ccccc1
Second: CC(C)CCN(CCC(C)C)CC(=O)Nc1ccc(S(=O)(=O)c2ccc(NC(=O)CN(CCC(C)C)CCC(C)C)cc2)cc1
The growth of the first is higher: 114% for the first, 97.1% for the second.

COc1cc(C)ccc1Oc1nc(Nc2ccc(N3CCOCC3)cc2)ncc1NC(=O)Nc1cc(C(F)(F)F)cc(C(F)(F)F)c1 was tested, and the growth was 67.8%.

CCOC(=O)c1cc(C(=O)c2ccc(OC)c(OC)c2)n2c1ccc1ccc3cccnc3c12 was tested, and the growth was -5.4% (active).
For COc1cc(-c2nn(-c3cccc(NC(=O)NCCNC(=O)c4ccccc4)c3)cc2-c2ccncc2)ccc1Cl, the growth was -3.29% (active).
For COc1cc(-c2nn(-c3cccc(NC(=O)NCCNS(=O)(=O)c4ccc(Cl)cc4)c3)cc2-c2ccncc2)ccc1Cl, the growth was -10.5% (active).
In the case of COc1cc(-c2nn(-c3cccc(NC(=O)CCN4CCN(c5ccccc5)CC4)c3)cc2-c2ccncc2)ccc1Cl, the growth was 5.91% (active).
With O=C(NCCNC(=O)c1ccc(F)cc1)Nc1ccc(-n2cc(-c3ccncc3)c(-c3ccc(Cl)c(O)c3)n2)cc1 the growth was -24.2% (active).

These molecules were tested on CCRF-CEM leukemia in the same assay as above. Settings: 10 µM.

First: O=[N+]([O-])c1cc(Cl)cc(Cl)c1O
Second: O=S(=O)(O)c1ccc(Cl)cc1
The growth of the first is lower: 98.7% for the first, 106% for the second.

First: CCN(CC)CCOc1cccc2c1C(=O)c1ccccc1C2=O
Second: CCN(CC)CCOc1ccc2c(c1O)C(=O)c1ccccc1C2=O
The growth of the first is higher: 92.6% for the first, 77.2% for the second.

First: CCOC(=O)c1cc(C(=O)c2ccc(OC)c(OC)c2)n2c1ccc1ccc3cccnc3c12
Second: CCOC(=O)c1cc(C(=O)c2cc(OC)c(OC)c(OC)c2)n2ncc3ccccc3c12
The growth of the first is lower: 19.9% for the first, 70.1% for the second.

Compared with CN(C)CCN(Cc1ccccc1)c1ccc2ccccc2n1, O=S(=O)(O)c1cccc(Nc2ccc3ccccc3c2)c1 is higher in growth: 88.6% for the first, 95.6% for the second.

Compared with Nc1ccc(/C=N/Nc2ccnc3c(O)cccc23)c2cccnc12, O=C(Nc1cccc2c1CCCC2)c1cc2ccccc2cc1O is higher in growth: 14.4% for the first, 20.9% for the second.

Going from COc1ccc2nc(-c3ccc(Cl)cc3)cc(-c3nnc(SC/C(=N\O)c4ccccc4)n3-c3ccccc3)c2c1 to COc1cc(-c2nn(-c3cccc(NC(=O)CCN4CCN(c5ccccc5)CC4)c3)cc2-c2ccncc2)ccc1Cl, the growth falls from 59.3% to 17.8%.

First: CCN(CC)CCNc1ccc(C)c2sc3cc(Cl)ccc3c(=O)c12
Second: Cc1ccc(NCCN(C)CC(C)O)c2c(=O)c3ccc(Cl)cc3sc12 (stereo not given)
The growth of the first is lower: 11.6% for the first, 20.4% for the second.

Compared with C/C=C/CSC(C)(C)C(=O)NC, CCN(CC)CC(=O)N(CC)c1ccc(C)c(Cl)c1 is lower in growth: 98.5% for the first, 93.8% for the second.

Compared with CCOS(=O)(=O)c1c(C(C)C)cc(C(C)C)cc1C(C)C, CC(CN(C)C)Oc1ccc(OC(C)CN(C)C)c2c1C(=O)c1ccccc1C2=O (stereo not given) is lower in growth: 121% for the first, 28.9% for the second.

Going from O=C(Nc1nc(-c2ccccc2)nc2c1sc(=S)n2-c1ccccc1)C(F)(F)F to COc1cc(OC)c2c(=O)c(O)c(-c3ccccc3)oc2c1, the growth falls from 80.8% to 47.8%.

Compared with Cc1ccc(NCCN(C)CC(C)O)c2c(=O)c3ccccc3sc12 (stereo not given), CC(=O)Nc1ccc2c(c1)C(=O)c1cccc(C(=O)O)c1-2 is higher in growth: 31.3% for the first, 103% for the second.

Compared with CCCCCCCCCCOC(c1ccccc1)c1ccccc1, N#CCc1csc(Cc2ccccc2)n1 is higher in growth: 93.7% for the first, 94.2% for the second.

Going from CCNCC(=O)Nc1ccc(C(=O)OCC)cc1 to CCOC(=O)c1cocc1C(=O)O, the growth falls from 96.4% to 74.1%.

First: S=C(SSC(=S)N(c1ccccc1)c1ccccc1)N(c1ccccc1)c1ccccc1
Second: COc1cc(C)ccc1Oc1nc(Nc2ccc(N3CCOCC3)cc2)ncc1NC(=O)Nc1cc(C(F)(F)F)cc(C(F)(F)F)c1
The growth of the first is higher: 87.9% for the first, 41.9% for the second.

Cc1ccc(S(=O)(=O)N(C)CCCCCC(=O)O)cc1 showed a growth of 110%.

In the case of CN(C)CCCSc1ccccc1NC1=C(Cl)C(=O)C(Nc2ccccc2SCCCN(C)C)=C(Cl)C1=O, the growth was -15.2% (active).
For COc1cc(-c2nn(-c3cccc(NC(=O)NCCNC(=O)c4ccccc4)c3)cc2-c2ccncc2)ccc1Cl, the growth was 7.68% (active).
CCOC(=O)c1cc(C(=O)c2cc(OC)c(OC)c(OC)c2)n2ccc(-c3cc[n+](CC(=O)c4cc(OC)c(OC)c(OC)c4)cc3)cc12 was tested, and the growth was -15% (active).
With COc1cc(-c2nn(-c3cccc(NC(=O)NCCNS(=O)(=O)c4ccc(Cl)cc4)c3)cc2-c2ccncc2)ccc1Cl the growth was 9.85% (active).
Cc1ccc(NCCNCC(C)(C)O)c2c(=O)c3ccc(Cl)cc3sc12 was tested, and the growth was -14.4% (active).
With CN(C)CCOc1cccc(NC2=C(Cl)C(=O)C(Nc3cccc(OCCN(C)C)c3)=C(Cl)C2=O)c1 the growth was -26.6% (active).
CCOC(=O)c1cc(C(=O)c2ccc(Cl)cc2)n2ccc(-c3cc[n+](CC(=O)c4ccc(OC)cc4)cc3)cc12 was tested, and the growth was -3.14% (active).
In the case of O=C1c2ccccc2C(=O)c2c1ccc(C(Br)Br)c2[N+](=O)[O-], the growth was -43.4% (active).
With O=C(NCCNC(=O)c1ccc(F)cc1)Nc1ccc(-n2cc(-c3ccncc3)c(-c3ccc(Cl)c(O)c3)n2)cc1 the growth was 7.35% (active).
CC(C)CCN(CCC(C)C)CC(=O)Nc1ccc(S(=O)(=O)c2ccc(NC(=O)CN(CCC(C)C)CCC(C)C)cc2)cc1 was tested, and the growth was 2% (active).
For O=C1c2ccccc2C(=O)c2c1ccc(C(Br)Br)c2Cl, the growth was -6.37% (active).
